Screening data (PubChem)
A selection: hits, their analogues and other compounds. The true share with any hit is near 3.6%.
aSyn rescue = qHTS of alpha-syn Inhibitors | Yeast expressing alpha-synuclein, growth rescue, BacTiter-Glo, 24 h | Potency, µM (top dose mostly 46.1 µM), without a hit: at the top dose growth rescue (activation), most hits filed as activators | actives 0.14% (n = 370,000); note: % of control where 0% means no effect; nearly all actives have a fitted effect of over 65% in size
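Rescue of yeast growth: cells expressing toxic alpha-synuclein, induced in galactose at OD600 0.02, incubated with compound 24 h at 30 C. ATP luminescence quantified growth; inhibitors of toxicity appear as activators.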
MmCpn inh = Inhibitors of TCP-1 ring complex (TRiC) of Methanococcus maripaludis (MmCpn): qHTS | purified Mm-Cpn ATPase, ADP Transcreener TR-FRET | actives 0.031% (n = 330,000) | Potency, µM (series often up to 76.9 µM), for the others: at the highest dose activity, negative = inhibition, most hits filed as inhibitors; note: % is set by controls: 0 for no effect and ±100 for the full control effect; nearly all actives have a fitted effect of over 80% in size
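Inhibition of chaperonin ATP hydrolysis is measured as reduced ADP production, detected by competitive TR-FRET in which signal falls with ADP. Final enzyme 25 nM and ATP 10 uM, reacted 30 min at 37°C.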
TDP-43 yeast inh = qHTS of TDP-43 Inhibitors | TDP-43 expressing yeast growth rescue, BacTiter-Glo, 24 h | Potency, µM (top dose mostly 46.1 µM), without a hit: top-dose growth rescue (activation), usual class: activators | actives 1.8% (n = 410,000) | AID 652104, 2013; note: % of control where 0% means no effect; nearly all actives have a fitted effect of over 50% in size
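Yeast cells expressing TDP-43 under galactose induction are exposed to compounds for 24 hr at 30 deg C. BacTiter-Glo luminescence measures growth, so protective compounds score as activators.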
ClpP mod = qHTS Assay for Activators of ClpP; actives 1.9% (n = 340,000); AID 651965, 2013; purified B. subtilis ClpP, FRET peptide cleavage, 20 min; Potency, µM (titrated, usually from 57.5 µM), inactives show top-dose activity change, negative = active; active = well fitted falling curve with a large enough effect; inconclusive = small, poorly fitted or top-dose-only effect; inactive = no such curve, though single readings can be large or run the other way; note: the source files actives as falling curves though it sought activators and does not explain the sign; nearly all actives have a fitted effect of over 65% in size
Target sequence (P80244 whole entry, looked up): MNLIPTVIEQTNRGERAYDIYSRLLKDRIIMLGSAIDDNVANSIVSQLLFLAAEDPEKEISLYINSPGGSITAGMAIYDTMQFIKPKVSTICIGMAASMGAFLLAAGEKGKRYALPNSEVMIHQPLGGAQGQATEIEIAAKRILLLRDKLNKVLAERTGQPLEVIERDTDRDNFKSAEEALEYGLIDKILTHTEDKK
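Buffer: 100 mM Tris/HCl pH8, 100 mM KCl, 0.05% low protease BSA, 2.5% glycerol, 0.01% Tween-20. ClpP 10 microg/mL final; 20 min RT; delta FRET normalized to ADEP and DMSO controls.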
Abeta yeast res = qHTS for compounds that reverse cellular toxicity of Amyloid beta (A-beta) peptide in yeast: Primary Screen. yeast expressing A-beta42, growth rescue, OD600, 48 h; response scale: 0% DMSO, 100% iron-clioquinol control. Potency, µM (doses to about 46.1 µM), usual class: activators. AID 1347071, 2019. actives 0.063% (n = 410,000); note: nearly all actives have a fitted effect of over 55% in size
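Growth rescue measured by 600 nm absorbance after 48 h yeast culture at 30 C with compound. Values normalized between DMSO and an equimolar ferric chloride plus clioquinol control.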
FUS suppressor = qHTS for Suppressors of FUS Proteinopathy: Primary screen using FUS-linked yeast assay | S. cerevisiae FUS-expressing, growth rescue, OD600, 24 h | Potency, µM (series often up to 76.6 µM), usual class: activators | actives 0.24% (n = 390,000);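 note: plate controls were DMSO vehicle for no effect and reference control for full effect; nearly all actives have a fitted effect of over 55% in size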
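Read-out: OD at 600 nm after 24hr at 30C, reporting rescue of FUS-induced yeast toxicity. Cells at OD 0.005 in galactose (2%) minimal medium; compounds tested in a dilution series; CP55940 titration from 92uM final as control.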
Numbers without * were called inactive; i = inactive; ? = inconclusive; . = no result given. Unless noted, calls come from the whole dose curve; as a rule, active = well fitted curve in the direction sought with a large enough effect; inconclusive = small, poorly fitted or top-dose-only effect, or another doubt; inactive = no such curve, though single readings can be large; an effect the other way counts as inactive or inconclusive. Potency is the fitted concentration of half-maximal effect.

SMILES	aSyn rescue	MmCpn inh	TDP-43 yeast inh	ClpP mod	Abeta yeast res	FUS suppressor
COc1ccc(NC(=O)CCl)cn1	.	-6.5%	.	.	.	.
COC(=O)c1ccc(/C=C/C(=O)O)cc1	-6.6%	0.8%	35.5µM*	0.4%	i	i
OC(c1ccccc1)(c1ccccc1)C1CCN(CCCNc2ccccc2Br)CC1	.	.	.	.	.	i
COc1ccc(/C=C2\CCc3ccccc3C2=O)cc1O	-12.8%	1.1%	14.1µM*	.	i	i
S=C(NCc1ccccc1)NCc1ccccc1Cl	0.4%	0.1%	?	-2.2%	12.6µM*	i
NC(=O)N/N=C/c1ccc([N+](=O)[O-])o1	6.0%	-1.7%	12.8%	-0.1%	i	i
Cc1ccc(CN2CCCCC(NC(=O)C(C)(C)C)C2=O)cc1 (stereo not given)	.	.	.	.	.	i
COc1cc2c(C#N)c(N3CCc4ccccc4C3)nc(N)c2c(N)n1	6.4%	-10.5%	12.6µM*	28.2µM*	i	?
Nc1cc(C(=O)OCC(=O)NC(c2ccccc2)c2ccccc2)ccc1Cl	9.8%	0.8%	-24.5%	25.1µM*	i	.
Cc1ccc(-c2cc(C(F)F)nc(NCc3cccs3)n2)cc1	2.7%	-0.7%	-16.1%	-21.3%	i	.
CNC(=O)c1nc(C)c(C2(C)CC(c3ccccc3)=NO2)s1 (stereo not given)	13.1%	-1.3%	25.5%	1.5%	i	i
O=C(NN=C1C2CC3CC(C2)CC1C3)c1cc(Cl)ccc1O	-13.7%	-0.4%	-4.9%	28.2µM*	i	i
O=C(COC(=O)c1cccc2ccccc12)Nc1cccnc1Cl	-0.1%	0.7%	23.2%	15.8µM*	i	.
CC(C(=O)Nc1ccccc1Br)c1ccc([N+](=O)[O-])cc1 (stereo not given)	6.7%	-1.4%	10.1%	-1.6%	i	i
O=C1CC(c2ccco2)c2ccc3ccccc3c2N1 (stereo not given)	4.7%	-0.4%	12.6µM*	-4.3%	i	i
CC(=O)N1CCc2cc(S(=O)(=O)CCC(=O)Nc3ccc(C)cc3Br)ccc21	.	.	20.2%	2.2%	i	i
Cc1cccc(NC(=O)CSc2cccc3cccnc23)c1C	-0.6%	1.4%	?	.	i	i
Cc1ccc(C2=CCN(C)C(=O)N2c2ccc([N+](=O)[O-])cc2)cc1	.	.	.	.	.	i
Cc1cc(C)c(C#N)c(Sc2nnnn2-c2ccccc2)n1	2.2%	-0.4%	8.4%	0.8%	i	i
COc1cc(OC)cc(C(=O)Nc2ccc(-c3nc4ccccc4o3)cc2)c1	-13.9%	-17.3%	20.2%	867.8%	i	i
Cc1ccc(NS(=O)(=O)c2ccc(Cl)s2)nc1	2.5%	-2.6%	3.3%	-9.3%	i	i
O=C(Nc1ncc2c(n1)-c1ccccc1CC2)c1cccc(Cl)c1	-1.9%	1.2%	12.6µM*	?	i	.
Cn1nc(-c2ccccc2)c(C(=O)Nc2ccc(C(F)(F)F)cc2)c1Cl	-6.8%	1.3%	-2.2%	-8.7%	i	i
Cc1ccc(CNC(=O)CO/N=C/c2ccc3c(c2)OCO3)cc1	6.1%	0.9%	20µM*	-1.2%	i	i
CCN(CC)c1ccc(/C=N/OC(C)C(=O)Nc2ccc(C)cc2)cc1 (stereo not given)	0.6%	-2.1%	-16.1%	28.2µM*	i	i
